Pf growth 96h – P. falciparum growth inhibition at 96 hour, primary screen for plastid delayed-death inhibitors. P. falciparum luciferase reporter growth, 96 h. Potency, µM (titrated, usually from 28.7 µM), inactives show top-dose activity change, negative = inhibition, hits mostly inhibitors. actives 6.9% (n = 320,000). AID 504834; active means well fitted inhibition curve with a large enough effect; inconclusive means small, poorly fitted or top-dose-only effect, or another doubt; inactive means no such curve, though single readings can be large or run the other way; further: potency means the concentration at half of the fitted maximal effect; on the % scale 0 is the no-effect control and ±100 the full control effect
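Delayed-death screen, second-generation endpoint: infected erythrocytes, 2% hematocrit, 0.05% parasitemia final; 96 hours at 37 C, 5% CO2; luciferase detection reagent; luminescence decrease equals reduced growth.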
Pf growth 48h – P. falciparum growth inhibition at 48 hours (one generation) | P. falciparum luciferase growth in erythrocytes, 48 h | Potency, µM (highest dose often 28.7 µM), without a hit: at the highest dose activity change, negative = inhibition, actives largely listed as inhibitors | actives 5.9% (n = 310,000) | AID 504832; active means well fitted inhibition curve with a large enough effect; inconclusive means small, poorly fitted or top-dose-only effect, or another doubt; inactive means no such curve, though single readings can be large or run the other way; further: potency means the concentration at half of the fitted maximal effect; on the % scale 0 is the no-effect control and ±100 the full control effect
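Firefly luciferase activity from engineered P. falciparum reports growth; inhibitors lower the luminescent signal. Cultures contained 2% hematocrit erythrocytes at 0.1% final parasitemia.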
Shiga toxin inh – inhibitors of Shiga toxin in Vero cells; Vero cells, Shiga toxin protein synthesis inhibition reporter; inhibition, % at 38.7 µM; actives 9.2% (n = 290,000); in the data active means inhibition mostly above about 28%, no sharp cut-off; inactive means mostly below about 43%; further: 0% is about no effect
CHX counter – affects cycloheximide protein synthesis inhibition readout, counter-screen; cell reporter, cycloheximide protein synthesis inhibition counterscreen; actives 12% (n = 300,000); max response, %; in the data active means max response mostly above about 13%, no sharp cut-off; inactive means mostly below about 14%; further: read at 38.3 µM for the half of the compounds with a filed dose; 0% is about no effect
NS1 function inh – blocks influenza NS1 protein function. Potency, µM (doses to about 46.1 µM), inactives show top-dose activity, positive = more growth. actives 0.4% (n = 270,000). AID 2326; further: potency means the concentration at half of the fitted maximal effect; actives are rising curves; nearly all actives have a fitted effect of over 50% in size
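OD600 was taken as the measure of yeast growth restored by compound in an NS1-expressing S. cerevisiae strain. Cells had been washed out of glucose medium and diluted 1:100 into galactose -URA medium, pH 6.0.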
SARS PLP yeast – blocks SARS-CoV papain-like protease in a yeast assay | S. cerevisiae expressing SARS-CoV PLpro, growth rescue | Potency, µM (titrated, usually from 32.9 µM), for inactives: at the highest dose activity, positive = growth rescue, actives largely listed as activators | actives 0.19% (n = 330,000); further: potency means the concentration at half of the fitted maximal effect; 0% is about no effect; nearly all actives have a fitted effect of over 55% in size
Flu NS1 inh – validation of influenza NS1 protein function inhibitors; shares compounds with NS1 function inh; influenza NS1 function cell assay, 15-point titration; activity change, negative = inhibition, % at 32.9 µM; 1,400 tested, under 10 active; AID 492980; further: 0% is about no effect
An asterisk follows results filed as active; u = inconclusive; x = no result given; [ ] = another dose, or the depositor's remark. An excerpt weighted towards active compounds, which were near 21% of everything screened. Unless noted, the call rests on the fitted dose curve.

SMILES | Pf growth 96h | Pf growth 48h | Shiga toxin inh | CHX counter | NS1 function inh | SARS PLP yeast | Flu NS1 inh
O=C(N/N=C/c1ccc(Cl)c([N+](=O)[O-])c1)c1cc(-c2ccc3c4c(cccc24)CC3)n[nH]1 | u | u | -6 | -4 | 5µM* | 1% | -1
COc1ccc(-c2csc(NC(=O)c3ccc(S(=O)(=O)N4CCc5ccccc5C4)cc3)n2)c(OC)c1 | u | -8% | -12 | -4 | 13µM* | -1% | -16
CCc1ccc(CN(C)CC(=O)Nc2ccc3c(c2)CCC3)cc1 | 21% | -5% | -13 | 8 | x | 1% | x
COc1ccc(C(=O)Nc2nc3c(s2)CCCC3)cc1S(=O)(=O)N1CCCc2ccccc21 | 10µM* | 13µM* | 41 | 9 | 13µM* | 14% | -5
CN(CC(=O)NC1CCCC1)S(=O)(=O)c1cccc(Cl)c1 | x | x | x | x | x | 6% | x
O=S(=O)(N/N=C/c1ccc2c(c1)OCCO2)c1ccccc1 | 45% | 0% | 60 | 20* | u | 2% | 3
CCC1(CC)NC(=O)N(CC(=O)OCn2nnc3ccccc3c2=O)C1=O | 58% | x | 20 | 9 | 7.1µM* | 7% | 3
S=C1c2ccccc2CN1c1ccccc1 | 80% | 78% | 75* | 60* | u | 8% | 1
O=S1(=O)c2cccc3cccc(c23)N1CCBr | -24% | -13% | -13 | -3 | -7% | -16% | x
O=C(NCCCO)C(=O)NCC(c1ccc2c(c1)OCO2)N1CCN(c2ccc(F)cc2)CC1 (stereo not drawn) | -1% | u | -14 | 3 | 2.2µM* | 8% | -21
Cc1ccc(Cl)cc1NC(=O)Cn1c(C)csc1=O | -3% | 2% | x | x | x | -8% | x
O=C1c2ccccc2NC(c2ccccc2)N1Cc1ccco1 (stereo not drawn) | -6% | -14% | 19 | -3 | 5% | -3% | x
CCN(CC)c1nc2c3c(nc4c(c3c1C#N)CC(=O)N4c1ccc(Cl)cc1)NC(C)=N2 | 4.7µM* | 17µM* | -15 | -1 | 14µM* | 18% | 29
COc1ccc(-n2nc(C(=O)N(C)C)nc2-c2ccccc2)cc1 | 9.3µM* | 16% | -6 | -1 | u | -2% | 16
CCOc1ccc(NC(=O)c2c(NC(=O)CNCCN3CCOCC3)sc3c2CCC3)cc1 | 6% | 0.33µM* | 5 | 12 | 2.8µM* | 3% | -18
CN(C)c1ncccc1-c1nc2ccccc2s1 | 4% | -6% | 23 | 17 | -5% | -1% | x
COc1ccc(-c2cc(C(=O)Nc3cc(C)n(Cc4ccc(Cl)cc4)n3)no2)cc1OC | 115% | u | 10 | -2 | 5µM* | 4% | -1
Cc1ccc2cccc(NC(=S)NC(=O)c3ccnn3C)c2n1 | u | u | -6 | -2 | 16µM* | u | 3
Cc1cc(C)c2nc(NC(=O)c3cccc(S(=O)(=O)N4CCc5ccccc54)c3)sc2c1 | 31% | -8% | 7 | 7 | 18µM* | 2% | 18
O=C(NCc1ccco1)C1CCCN1C(=O)Nc1ccccc1[N+](=O)[O-] (stereo not drawn) | u | 11% | -4 | -2 | -1% | -2% | x
CC(C)Cn1c(N)c(C(=O)COC(=O)c2ccc3ccccc3n2)c(=O)n(C)c1=O | 4.1µM* | -17% | 56 | 0 | 10µM* | -2% | -6
Cc1ccc(NC2CCCN(C(=O)CCN3CCOCC3)C2)cc1C (stereo not drawn) | u | 6% | -7 | 2 | u | 2% | -3
Cc1cc2nc(-c3ccc(SCC(=O)Nc4ccc5c(c4)OCCO5)nc3)[nH]c2cc1C | 2.9µM* | u | 157* | 48* | 1.3µM* | -8% | -1
CNC(=O)NC(=O)C(c1ccccc1)N(C)CC1COc2ccccc2O1 (stereo not drawn) | u | -13% | -6 | -7 | -4% | -15% | x

High-throughput results deposited in PubChem BioAssay by National Center for Advancing Translational Sciences (NCATS).
